Test results reported in PubChem BioAssay (EPA / NIEHS).
Records with an inconclusive call do not appear. Some compounds were tested as several samples or in several runs, with calls that do not always agree. Activity calls are given as the source filed them. The calls were made as follows: active = hit-call score of the fitted dose curve at least 0.9, where 1 is the maximum; inconclusive = response in the unintended direction; inactive = score below 0.9.

assay: CCTE_Shafer_MEA_dev_AB: CCTE's Alamar Blue Assay for Cytotoxicity in the Neural Network Formation Assay, Shafer Lab (AID 2284083);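 also: twelve days of exposure from plating with re-dosing on DIV 5 and 9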
Method: CCTE_Shafer_MEA_dev assay is conducted using Axion Biosystems 48 well microelectrode array (MEA) plates and Maestro recording system. Each well of the MEA plate contains a grid of 16 microelectrodes embedded in the culture surface. Electrically active cells, such as neurons, can be cultured over the electrodes, and electrical activity in these cells can be recorded extracellularly. The spontaneous firing of neurons is captured from each electrode on a microsecond timescale providing both temporally and spatially precise data. […] The CCTE_Shafer_MEA_dev assay uses primary cultures of rat cortical neurons. Recordings are made on days post-plating 5, 7, 9 and 12. As these cultures mature over time, neural networks develop functional activity and form cohesive networks in which electrical activity can be highly coordinated. CCTE_Shafer_MEA_dev_AB is 1 of 19 assay components of the CCTE_Shafer_MEA_dev assay. It measures the resazurin reduction using fluorescence.Data from the assay component CCTE_Shafer_MEA_dev_AB was analyzed into 1 assay endpoint. This assay endpoint, CCTE_Shafer_MEA_dev_AB, was analyzed in the positive analysis fitting direction relative to DMSO as the negative control and baseline of activity. Using a type of viability reporter, loss-of-signal activity can be used to understand cell viability.
On the day prior to culture, each well was coated thoroughly with 150 uL of 0.05% polyethyleneimine (PEI, Sigma Cat P3143) in 50 mM HEPES (Sigma Cat H7523) at a pH of 8. The plate was incubated at 37C for one hour. PEI was rinsed out with 500 uL of sterile water three times. Plates were stored at 4C until the day of culture. This culture was plated at a seeding density of 1.5 x 10^5 cells/well on a 48-well MEA plate, prepared as described above. Cells were administered via a 25 uL media/laminin ([…]; Sigma Cat L2020-1MG) drop directly onto the microelectrode array, as adding the cells with the laminin results in better attachment than pre-coating with laminin. After 2 hours, an additional 475 uL of cortical media was added and the cells returned to the incubator. Exposure starts at day 0 of plating and is continued over twelve days of network development until the experiment is terminated. Cells are fed with fresh medium on DIV 5 and 9, following the recordings on those days. The entire volume of media in the well is exchanged and any vehicle or compound treatment is renewed. Complete details are found in OP-NHEERL/ISTD/SBB/TJS/2015-03-r0 (available on request, email shafer.tim@epa.gov). Measurement of the electrical activity is non-invasive, and recordings can be made from the same plate over multiple different days of the culture. In cortical neurons, this allows for the measurement of extracellular action potentials over the period during which networks form in the MEA plate.

| Structure (SMILES) | outcome | AC50 |
| --- | --- | --- |
| O=S(=O)(c1ccc(O)cc1)c1ccc(O)cc1 | inactive | – |
| CC(O)C(F)(F)C(F)(F)F (centres undefined) | inactive | – |
| CC(C)(C)c1ccccc1OP(=O)(Oc1ccccc1)Oc1ccccc1 | inactive | 15 µM (active) |
| CCOc1ccc(C(C)(C)COCc2cccc(Oc3ccccc3)c2)cc1 | – | 1.98 µM (active) |
| C=CC(=O)OCC(F)(F)C(F)F | – | 20.7 µM (active) |
| OCC(F)(F)OC(F)(F)C(F)(F)OC(F)(F)C(F)(F)OC(F)(F)F | inactive | – |
| CO/N=C(/C(=O)OC)c1ccccc1COc1ccccc1C | – | 1.15 µM (active) |
| CCCCC(CC)COP(=O)(Oc1ccccc1)Oc1ccccc1 (centres undefined) | inactive | – |
| O=C(O)C(F)(F)C(F)(F)C(=O)O | inactive | – |
| CCOP(=S)(OCC)SCSCC | inactive | 68.9 µM (active) |
| CCCCC(CC)COC(=O)c1c(Br)c(Br)c(Br)c(Br)c1C(=O)OCC(CC)CCCC (centres undefined) | – | 0.0248 µM (active) |
| CCC1(c2ccccc2)C(=O)N=C(O)NC1=O (centres undefined) | inactive | – |
| O=P(Oc1ccccc1)(Oc1ccccc1)Oc1ccccc1 | inactive | – |
| c1cc2c3c(cccc3c1)CC2 | inactive | – |
| OCC(F)(F)OC(F)(F)C(F)(F)OC(F)(F)C(F)(F)OC(F)(F)CO | inactive | – |
| ClC1=C(Cl)C2(Cl)C3C(Cl)C(Cl)CC3C1(Cl)C2(Cl)Cl (centres undefined) | – | 7.42 µM (active) |
| O=C(O)C(F)(OC(F)(F)C(F)(F)C(F)(F)F)C(F)(F)F (centres undefined) | inactive | – |
